Compounds with a hit are over-represented: about 1.2% of the library has one in this group of screens.
SKN-1 inh: blocks SKN-1 activity in C. elegans | C. elegans VP596 Pgst-4::GFP/RFP ratio, acrylamide-induced, 24 h | inhibition, % at 21.8 µM | 360,000 tested, 0.49% active | AID 624304;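 active = interference check ratio from 0.5 to 1.5 plus GFP to RFP signal ratio inhibition reaching or exceeding a fixed threshold, cut at about 30% in these data, passing the limit was not always enough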
CR mimetic SO: yeast age-related superoxide inhibition as caloric restriction mimetic; S. cerevisiae aged cells, superoxide DHE fluorescence; stronger effect = lower value; superoxide response (% of plate mean), % at 10 µM; 330,000 tested, 0.18% active; AID 2690;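 active = superoxide response under a set limit, about three screen SD below normal, cut at about 65% in these data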;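 also: yeast aged for seven days with compound at 30 °C before DHE staining; 100% = average MFI of all compound-treated wells on the plate with controls excluded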
ABCB6 inh 2: inhibitors of human ABC transporter ABCB6. K562-ABCB6 porphyrin accumulation, flow cytometry, 1 h; stronger effect = lower value. Q9NP58. AID 602162. 360,000 tested, 0.19% active. fluorescence ratio to DMSO, % at 10 µM;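 active = fluorescence ratio to DMSO below 75%, the collection mean minus 3 SD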;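 also: signal is porphyrin accumulated inside mitochondria; 100% equals median channel fluorescence of DMSO control wells; lower ratio means ABCB6 inhibition with less porphyrin fluorescence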
Platelet DG rel: modulates dense granule release in human platelets; human platelet-rich plasma, SFLLRN dense granule ATP release, luminescence; inhibition, %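 (compounds screened at 7.5 µM in platelet-rich plasma)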; 300,000 tested, 0.22% active; AID 1663;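 active = mean replicate score, as percent of positive control, at or above 50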
VLA-4 inh: inhibition in a human VLA-4 binding assay. P13612. VLA-4 expressing cells, ligand binding flow cytometry. inhibition, % (about 7 µM as worked out from the volumes in the protocol). 330,000 tested, 0.2% active. AID 2557; in the data active = inhibition above about 50%
Target sequence (P13612 whole entry, looked up): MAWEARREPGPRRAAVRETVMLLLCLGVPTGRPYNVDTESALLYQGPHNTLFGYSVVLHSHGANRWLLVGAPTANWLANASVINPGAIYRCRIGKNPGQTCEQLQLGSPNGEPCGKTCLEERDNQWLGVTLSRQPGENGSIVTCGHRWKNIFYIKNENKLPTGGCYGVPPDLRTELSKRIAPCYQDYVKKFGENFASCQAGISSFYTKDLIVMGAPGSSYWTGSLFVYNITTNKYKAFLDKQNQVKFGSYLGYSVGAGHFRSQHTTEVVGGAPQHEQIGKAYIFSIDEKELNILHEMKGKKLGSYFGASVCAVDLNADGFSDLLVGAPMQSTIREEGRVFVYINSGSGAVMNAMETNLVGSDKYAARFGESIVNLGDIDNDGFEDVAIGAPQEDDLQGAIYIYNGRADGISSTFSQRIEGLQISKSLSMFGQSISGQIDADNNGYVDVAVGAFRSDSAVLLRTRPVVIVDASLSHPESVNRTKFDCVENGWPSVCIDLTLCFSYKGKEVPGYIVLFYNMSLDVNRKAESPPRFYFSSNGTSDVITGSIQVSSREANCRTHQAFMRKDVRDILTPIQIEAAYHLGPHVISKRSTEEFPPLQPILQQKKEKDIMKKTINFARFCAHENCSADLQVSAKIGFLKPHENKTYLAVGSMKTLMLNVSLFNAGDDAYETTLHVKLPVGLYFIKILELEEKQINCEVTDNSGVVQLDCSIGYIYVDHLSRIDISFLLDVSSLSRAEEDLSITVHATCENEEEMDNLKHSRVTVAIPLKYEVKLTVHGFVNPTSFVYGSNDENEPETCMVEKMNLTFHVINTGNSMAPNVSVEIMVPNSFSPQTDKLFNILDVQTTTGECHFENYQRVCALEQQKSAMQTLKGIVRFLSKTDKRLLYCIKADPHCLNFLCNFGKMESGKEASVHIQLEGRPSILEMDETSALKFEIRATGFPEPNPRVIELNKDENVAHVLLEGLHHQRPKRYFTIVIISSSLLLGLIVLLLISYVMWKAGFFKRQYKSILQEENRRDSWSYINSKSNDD
An asterisk follows results filed as active; · = no result given.

SMILES	SKN-1 inh	CR mimetic SO	ABCB6 inh 2	Platelet DG rel	VLA-4 inh
CC(=O)Nc1cccc(-c2ccnc3c2CC(C)(C(=O)NCC2CC2)O3)c1 (stereo unspecified)	5	·	97	·	·
COc1cc(/C=N/Nc2ccc(Cl)c(C(=O)O)c2)ccc1OCC(=O)N1C(C)CCCC1C (stereo unspecified)	2	111	92	-5	11
CN(C)C(=O)c1cccc(COc2ccc(N3C(N)=NC(N)=NC3(C)C)cc2Cl)c1	7	·	96	·	·
C#CCNC(=O)C1=C[C@@H](c2cn(C(C)=O)c3ccccc23)C[C@@H](OCCCCO)O1	45*	110	105	6	22
Cn1cc(Cc2ccc(C(=O)N3CCOCC3)cn2)c2ccccc21	0	·	101	·	·
COc1ccc(-c2nc(-c3ccccn3)no2)cc1	12	118	77	61*	9
CCN(CC)C(=S)Sc1c(-c2ccccc2)c2cc(Cl)ccc2[nH]c1=O	35*	106	97	-6	9
CCCCNC(=O)C(NC(=O)c1ccc2c(c1)OCO2)C(=O)c1ccccc1 (stereo unspecified)	7	·	·	·	·
Cc1cccc(N2CCN(C(=O)C(Cc3ccccc3)n3cccc3)CC2)c1C (stereo unspecified)	1	107	97	-3	-12
Cc1noc(C)c1-c1ccc(C(=O)NCCC(F)(F)F)c2occc12	10	·	106	·	·
CCOC(=O)C1(Cc2ccccc2)NC(c2ccccc2F)C2C(=O)N(CC)C(=O)C21 (stereo unspecified)	-21	99	101	-1	0
Cn1c(SCC(=O)Nc2nccs2)nnc1-c1ccncc1	3	90	89	1	12
CC(C)(C)c1ccc(CNC(=O)c2ccc3c(c2)NC(=O)CO3)cc1	-9	96	109	2	8
CSc1ccc(NC(=O)NCCCN2CCN(c3ccccc3F)CC2)cc1	33*	110	91	-10	25
O=C(NCCCN1CCOCC1)C1(c2ccccc2)CCCC1	-4	115	97	70*	11
C[C@H](c1ccccc1)N1C[C@H](COCc2ccccc2)Oc2cc(N3CCC[C@H]3C(N)=O)ccc2S1(=O)=O	11	·	96	·	·
COC(=O)C[C@@H]1CC[C@H](NC(=O)Nc2ccc(F)cc2)[C@@H](CO)O1	-6	·	·	·	·
COC(=O)[C@]12CCCCC=C1N(Cc1ccc3c(c1)OCO3)C(=O)[C@H](CC(=O)N1CCSCC1)C2	-4	·	·	·	·
O=S(=O)(Cc1ccc(Cl)cc1)Oc1ccc(Cl)cc1	46*	·	95	·	·
Cc1cccc(CS(=O)(=O)c2ncc(Cl)c(C(=O)NCc3ccccc3)n2)c1	-6	99	97	8	13
Cc1[nH]n(-c2cccc3ccccc23)c(=O)c1C=Nc1ccc2[nH]c(=O)[nH]c2c1	41*	115	104	11	14
CC1=C(C(=O)N2CCCCCC2)CC(CC(=O)NCCN2CCOCC2)C(=O)N1CCC1=CCCCC1 (stereo unspecified)	8	·	99	·	·
CSc1nc2c(c(-c3ccc(O)cc3)c1C#N)CCC2	-22	100	94	63*	-1
COc1ccc(OC)c(NC(=O)CS(=O)(=O)Cc2nc(-c3ccccc3C)oc2C)c1	4	93	101	51*	3
Cc1cccc(CN2[C@H](COC(=O)Nc3ccccc3)C=CS2(=O)=O)c1	3	·	95	·	·
SMILES	SKN-1 inh	CR mimetic SO	ABCB6 inh 2	Platelet DG rel	VLA-4 inh
COc1ccc(-c2nc3ccc(C)cn3c2Cc2ccsc2)cc1OC	12	·	87	·	·
CC(C)(C)NC(=O)C(c1ccc(C(F)(F)F)cc1)n1c(=O)c(-c2cc3ccccc3[nH]2)nc2ccccc21 (stereo unspecified)	25	·	·	·	·
C=CCn1nc(C(=O)Nc2ccc(OC)cc2)cc1-c1sc(NC(=O)c2ccccc2)nc1C	0	·	·	·	·
CC1=C/C(=C(/c2cc(C)c(O)c(Br)c2)c2ccccc2S(=O)(=O)O)C=C(Br)C1=O	51*	109	98	8	-2
O=C(Cn1cccc1)N1CCN(c2ccc(F)cc2)CC1	8	95	100	56*	28
COc1ccc(OCc2cc(-c3ccc(Cl)cc3)no2)cc1	9	95	101	2	5
COc1ccc(C2C3=C(N=C4SCC(=O)N42)c2ccccc2CC3)cc1OC (stereo unspecified)	48*	92	92	9	-13
COc1ccc(CCNC(=O)c2cc(S(=O)(=O)N3CCOCC3)cn2C)cc1OC	7	126	96	51*	0
